D3 antag – antagonists of human D3 dopamine receptor; max response, negative = inhibition, %; 360,000 compounds, 2.5% hits; P35462; D3R cells, DiscoveRx beta-arrestin luminescence, antagonist mode; active compounds read low; in the data active = max response below about -50%; inconclusive = no clear call, values can overlap the other calls
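Cells plated overnight at 1500 cells/well, then exposed to library compounds with dopamine controls for 90 minutes at 37 degrees C. DiscoveRx reagent added for 30–60 minutes at room temperature; luminescence read, quantitative HTS format.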
D1 antagonist – human D1 dopamine receptor antagonism; P21728; AID 504652; activity change, negative = inhibition, % at 10 µM; HEK293 TREx D1 cells, calcium flux, dopamine EC80; active compounds read low; 360,000 compounds, 3.2% hits; in the data active = activity change below about -30%
Target sequence (P21728 whole entry, looked up): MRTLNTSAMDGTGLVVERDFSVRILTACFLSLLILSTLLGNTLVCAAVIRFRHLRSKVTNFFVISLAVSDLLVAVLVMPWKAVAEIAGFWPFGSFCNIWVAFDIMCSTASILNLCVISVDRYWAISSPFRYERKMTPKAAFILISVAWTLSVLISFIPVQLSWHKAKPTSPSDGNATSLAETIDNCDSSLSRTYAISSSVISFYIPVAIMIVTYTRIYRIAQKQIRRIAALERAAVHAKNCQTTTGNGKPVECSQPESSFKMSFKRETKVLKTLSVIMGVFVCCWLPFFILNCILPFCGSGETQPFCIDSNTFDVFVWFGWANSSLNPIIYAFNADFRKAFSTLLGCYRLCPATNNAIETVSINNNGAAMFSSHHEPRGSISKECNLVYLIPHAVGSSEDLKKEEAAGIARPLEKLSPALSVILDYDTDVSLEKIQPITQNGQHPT
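Tetracycline-induced HEK293 Trex D1 cells, force-coupled to calcium, dye-loaded; compounds added and read 180 s, then EC80 dopamine added and calcium flux tracked kinetically another 180 s.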
D1 potentiator – human D1 dopamine receptor positive modulation; 360,000 compounds, 0.036% hits; potentiation, % at 10 µM; P21728; HEK293 TREx D1 cells, calcium flux, dopamine EC20 potentiation; in the data active = potentiation above about 30%
D1 agonist – human D1 receptor agonism; P21728; HEK293 T-REx D1 cells, calcium flux, agonist mode; activation, % at 2 µM; 360,000 compounds, 1% hits; AID 504660; in the data active = activation above about 30%
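Inducible HEK293 T-REx D1 cells, force-coupled to calcium signalling, were plated at 4000 cells/well with tetracycline and held overnight at 30 C. After no-wash calcium dye loading, compound-evoked calcium rise over 180 s flagged agonists.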
DRD3 agonist – agonists of human D3 dopamine receptor; max activation, %; AID 652048; P35462; D3R DiscoveRx beta-arrestin cells, luminescence, 90 min; 410,000 compounds, 0.58% hits; in the data active = max activation above about 30%
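Agonist-mode cell screen: cells plated at 1500/well and incubated overnight at 37 °C, then exposed to library compounds for 90 min at 37 °C. Detection reagent was added for 30–60 min at room temperature, and luminescence was read.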
Hits are given with their value; 0 = inactive; ? = inconclusive; - = not tested or not shown; ! = not confirmed by another sample. The list is not random: actives were taken first. Their share in the collection is about 6.1%.

SMILES	D3 antag	D1 antagonist	D1 potentiator	D1 agonist	DRD3 agonist
Cc1ccc(NS(=O)(=O)c2ccc(C(=O)N3CCCC(C(F)(F)F)C3)cc2)cc1 (stereo unspecified)	0	-61.7	0	69.8	0
CN1[C@@H]2CC[C@H]1CC(NC(=O)n1c(=O)[nH]c3ccccc31)C2 (stereo partly specified)	-	-	-	-	0
CC(OC(=O)C1CCN(c2ccc(C(F)(F)F)cn2)CC1)C(=O)c1ccccc1 (stereo unspecified)	0	-32	0	0	0
CN(CC(=O)Nc1ccc(OC(F)(F)F)cc1)C(=O)/C=C/c1cc2c(cc1[N+](=O)[O-])OCO2	-94.6	-48.6	0	0	0
COc1ccc(NC(=O)CN2CCC(C(=O)c3ccc(F)cc3)CC2)c(OC)c1	-73	0	0	0	0
COCCOC(=O)c1c(C)oc2ccc(NS(=O)(=O)c3ccc(C)cc3)cc12	0	0	0	0	0
CC(C)Cc1ccc(C(C)C(N)=NCCc2ccccc2)cc1 (stereo unspecified)	?	0	0	30	0
O=C(Cn1cc(SCc2ccc(C(F)(F)F)cc2)c2ccccc21)N1CCCC1	-	0	0	0	0
CCNC(=O)c1cc(Cl)ccc1OC	0	0	0	0	0
O=C(COC(=O)C1(c2ccccc2F)CCCC1)Nc1ncc(C(F)(F)F)cc1Cl	0	-36	0	0	0
CC(=O)n1cc([C@H]2C=C(C(N)=O)O[C@@H](OCc3ccc(CO)cc3)C2)c2ccccc21	0	-	-	-	35.8
Fc1ccc(-n2cc(-c3ccccc3)c3c(NN4CCOCC4)ncnc32)cc1	0	-33	0	0	0
COCCCNC(=O)c1c(NC(=O)Cc2coc3c(C)c(C)ccc23)sc2c1CCCC2	-	0	0	0	0
CSCCCN1CCC(n2nccc2NC(=O)CCCc2ccccc2)CC1	-50.5	0	0	0	0
CCN1CCN(Cc2c(O)ccc3c2O/C(=C\C=C\c2ccccc2OC)C3=O)CC1	?	0	0	112.5	0
Cc1ccn2cc(CNC(=O)c3cccc(C(F)(F)F)c3)nc2c1	-	0	0	0	0
Cc1ccc(C(c2nnnn2Cc2cccs2)N2CCN(Cc3ccc4c(c3)OCO4)CC2)cc1 (stereo unspecified)	-53.1	0	0	0	0
COc1cc2[nH]c(=O)n(Cc3ccc(C(=O)NCc4ccccc4)cc3)c(=O)c2cc1OC	-	0	0	0	0
O=[N+]([O-])c1cccc(-c2csc(N/N=C/c3cccc(O)c3)n2)c1	0	-43.0	0	0	0
CC(C)OC(=O)CN1C(=O)S/C(=C/c2ccc(N3CCCCC3)o2)C1=O	0	0	0	61	0
CN(C(=O)c1cnc(N2CCOCC2)c2ccccc12)c1ccccc1F	-	0	0	0	0
CCCc1c(C(=O)N/N=C/C=C/c2ccccc2)nnn1-c1nonc1N	0	-	-	-	0
CC(CC(=O)Nc1ccc2c(c1)c(=O)n(C)n2-c1ccccc1)c1ccccc1 (stereo unspecified)	-78.3	-	-	-	0
CCOc1cc(/C=N\NC(=O)c2ccc(NC(=O)CC)cc2)ccc1OC(=O)c1ccccc1	0	-57	0	0	0
CC1=C(C(=O)Nc2ccccc2C)C(c2ccc[nH]2)n2ncnc2N1 (stereo unspecified)	-	0	0	0	0
SMILES	D3 antag	D1 antagonist	D1 potentiator	D1 agonist	DRD3 agonist
Cc1cccc(NC(=O)CSc2cn(CC(=O)N3CCCC3)c3ccccc23)c1C	-	0	0	0	0
Oc1c(Cl)cc(Cl)cc1/C=N/c1nc(-c2ccc(Cl)cc2)cs1	-82.0	0	0	0	0
COc1ccccc1C(=O)NNC(=O)C(=O)NCc1ccccc1	0	0	0	0	0
Cc1ccc(NC(=O)c2c(C)cc(C)nc2SCC(=O)Nc2ccc(Br)cc2)cc1	-	0	0	0	0
COc1ccc(Cl)cc1NC(=O)c1noc2c1CCc1ccccc1-2	-	0	0	0	0
O=C(c1cc(Cl)nc2ccccc12)N1CCN(S(=O)(=O)c2cccc(C(F)(F)F)c2)CC1	0	-33	0	0	0
CCCCn1c(=N)n(CCCOc2ccc(F)cc2)c2ccccc21	-	0	0	79	0
CC(C)CN=Cc1c(O)c([N+](=O)[O-])cc2oc3c(c12)CCCC3	-106	0	0	0	0
Cc1cc(C)cc(NS(=O)(=O)c2ccc(N3CCCCS3(=O)=O)cc2)c1	-	0	0	0	0
CSc1ncc(C(=O)Nc2cc(Cl)ccc2C)c(-c2ccccc2)n1	-	0	0	0	0
C=CCn1cc(/C=N/Nc2nc3ccccc3[nH]2)c2ccccc21	-70	0	0	0	0
COc1cn(CC(=O)Nc2ccc(F)cc2)c(CN2CCCCC2)cc1=O	-	0	0	0	0
Cc1ccc(-n2ncc3c(N4CCN(c5ccccc5)CC4)ncnc32)c(C)c1	0	0	0	0	36
O=[N+]([O-])c1ccc(NC(=S)N2CCN(c3ccccc3)CC2)cc1	0	-40	0	0	0
Cc1cc(N2CCCC2)c(F)cc1/C=C\[N+](=O)[O-]	0	0	0	400	0
COc1ccc(C2c3c(n(C)c4ccccc34)C(=O)N2CC(=O)Nc2cccc(Cl)c2)cc1 (stereo unspecified)	-	0	0	0	0
CCC(C)N1C(=O)/C(=C/c2c(NCCCOC(C)C)nc3c(C)cccn3c2=O)SC1=S (stereo unspecified)	0	0	0	81.3	0
CC1(C)CC(=O)c2cc(-c3nc(-c4ccc(Br)cc4)cs3)c(=O)n(-c3ccccc3)c2C1	-	0	0	0	0
CC1=Nc2ccccc2/C1=C/c1sc(=N)n(-c2nccs2)c1O	-96.1	0	0	58.0	0
Cc1nn(C)c(C)c1CNC(=O)c1cnn2c1NC(c1ccccc1)CC2C(F)(F)F (stereo unspecified)	0	0	0	0	0
O=C(COC(=O)c1cccnc1Cl)NC(=O)c1ccc(OC(F)F)cc1	-53	-	-	-	0
CS(=O)(=O)N(CC(=O)NCCSCc1ccco1)c1ccc(Cl)cc1	0	0	0	0	0
CCc1ccccc1N(CC)C(=O)CCc1nc(-c2ccc(C)cc2)no1	0	0	0	34	0
O=C(/C=C/c1ccncc1)c1ccc(NC(=O)c2ccccc2F)cc1	-66.5	0	0	0	0
N#Cc1nc(Nc2cc(F)cc(F)c2)c2ncn(C3CCCC3)c2n1	-	0	0	0	-
COCCCNC(=O)CSc1nc2cc3c(cc2c(=O)n1CCCCCC(=O)NCCc1ccc(OC)c(OC)c1)OCO3	-	0	0	0	0
Cc1cc(C)c(C(=O)COC(=O)Cn2c(C)csc2=O)cc1C	0	-36.1	0	0	0

Compound activity: PubChem BioAssay, National Center for Advancing Translational Sciences (NCATS)
